Source: PubChem (several laboratories)
Rows were chosen to be rich in hits. Some 3.2% of all compounds tested hit in one or more screens of this group.
FBA Mtb inh: Mtb FBA enzyme inhibitors, primary screen, biochemical, fluorescence, strain H37Rv. AID 588726, 2011. actives 2.3% (n = 360,000). Fructose-bisphosphate aldolase (Mycobacterium tuberculosis (strain ATCC 25618 / H37Rv)), …. inhibition, % at 1 µM. purified M. tuberculosis FBA, fluorescence read-out; in the data active means inhibition above about 27%;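 further: 0% = vehicle and 100% = reference inhibitor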
Target sequence (P9WQA3 whole entry, looked up): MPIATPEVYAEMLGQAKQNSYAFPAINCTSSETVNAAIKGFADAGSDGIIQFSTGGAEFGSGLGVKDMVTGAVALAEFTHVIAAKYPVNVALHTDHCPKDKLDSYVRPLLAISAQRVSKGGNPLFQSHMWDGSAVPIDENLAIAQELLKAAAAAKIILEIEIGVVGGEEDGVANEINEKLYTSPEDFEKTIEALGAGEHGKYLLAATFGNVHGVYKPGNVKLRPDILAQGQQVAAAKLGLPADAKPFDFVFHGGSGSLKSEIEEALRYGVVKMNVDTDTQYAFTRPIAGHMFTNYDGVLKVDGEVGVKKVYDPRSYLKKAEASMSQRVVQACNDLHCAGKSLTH
TcdB inh: TcdB glycohydrolase inhibitors, primary screen, biochemical, single point, plate reader; Toxin B (Clostridioides difficile), P18177; TcdB glycohydrolase enzymatic assay; inhibition, % at 9.99 µM; actives 0.24% (n = 350,000); AID 652162, 2013
GDH-TPI counter-1: GDH-TPI coupling enzyme inhibitors, primary screen, artefact control for M. tuberculosis FBA inhibitor project, biochemical, absorbance, full deck. GDH-TPI coupled enzyme counterscreen, NADH absorbance. inhibition, % at 4.8 µM. actives 1.2% (n = 360,000); in the data active means inhibition above about 30%;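 further: 0% = DMSO wells and 100% = wells lacking the enzyme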
PrPC surface inh: inhibitors of human cell surface prion protein PrPC, primary screen, cell-based, TR-FRET. Major prion protein (Homo sapiens), P04156. TR-FRET read-out. inhibition, % at 13.8 µM. actives 0.43% (n = 370,000). AID 720596, 2013; in the data active means inhibition above about 24%; further: 0% = median of the test wells and 100% = reference compound wells
Yp Topo-I inh: Yersinia pestis topoisomerase I inhibitors, primary screen, biochemical, cleavage product accumulation, plate reader, single point | activity, % at 10 µM | actives 0.064% (n = 360,000) | Y. pestis Topo-I cleavage product accumulation | AID 504884, 2011; in the data active means activity above about 50%, passing the limit was not always enough
Mtb FBA inh conf: M. tuberculosis aldolase blockers, biochemical, fluorescence, strain H37Rv, confirmation | purified M. tuberculosis FBA, fluorescence read-out | AID 651616, 2012 | shares compounds with FBA Mtb inh | inhibition, % at 1 µM | actives 78% (n = 5,600); in the data active means inhibition above about 27%;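 further: 0% = vehicle wells and 100% = reference inhibitor wells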
GDH-TPI counter-2: GDH-TPI coupling enzyme inhibitors, artefact control for M. tuberculosis FBA inhibitor project, biochemical, fluorescence, high throughput. shares compounds with FBA Mtb inh. inhibition, % at 1 µM. GDH-TPI coupled enzyme counterscreen. AID 652141, 2013. actives 81% (n = 5,600)
* hit, by the source's call; / = not tested or not shown; + = active, no number. Unless noted, no stated cut-off is given here; in the data, active means inhibition above about 10%; inactive means the rest.

SMILES	FBA Mtb inh	TcdB inh	GDH-TPI counter-1	PrPC surface inh	Yp Topo-I inh	Mtb FBA inh conf	GDH-TPI counter-2
COc1ccc(OC)c(/C=N/NC(=O)c2ccc(=O)[nH]n2)c1	-4	-1	12	-2	4	/	/
CC(=O)Nc1ccc(NC(=O)C2Cc3c(-c4ccc5c(c4)OCO5)ccnc3O2)cc1 (stereo unspecified)	33*	0	6	-1	6	9	1
CCCCCCSc1cc(-c2nc3ccc(C)cn3c2NCc2ccccc2)ccc1OC	28*	0	11	1	-4	188*	136*
C[C@H]1CN([C@@H](C)CO)C(=O)c2cccc(NC(=O)C3CCOCC3)c2O[C@H]1CN(C)C(=O)NC1CCCCC1	/	0	/	/	/	/	/
C[C@H](NC(=O)C[C@@H]1C[C@H]2c3cc(NC(=O)CC4CC4)ccc3O[C@H]2[C@H](CO)O1)c1ccccc1	/	-1	/	/	/	/	/
N/C(=N\OC(=O)c1ccoc1)c1ccc(Br)cc1	38*	1	-3	9	0	155*	150*
CCOC(=O)Cc1c(C)nc2c(-c3cccc(Br)c3)c[nH]n2c1=O	41*	/	6	-5	-3	21	21*
CCOc1ccc(-c2ccc3nnc(SCC(=O)NCC4CCCO4)n3n2)cc1 (stereo unspecified)	5	0	17	-6	7	/	/
C[C@H](CO)N1C[C@H](C)[C@H](CN(C)C(=O)NC2CCCCC2)Oc2c(NC(=O)c3cnccn3)cccc2C1=O	/	-1	/	/	/	/	/
CCCNS(=O)(=O)c1cccc(C(=O)OCc2cc(=O)oc3cc(OC)ccc23)c1	38*	0	11	-7	20	76*	59*
CC1=CC(C)[C@H](/C=N/n2c(=O)[nH]c3c([nH]c4ccc(C)cc43)c2=O)C(C)C1 (stereo partly specified)	53*	2	1	-6	5	-1	-3
CCn1c(=O)c2cc(C(=O)NC(C)C)sc2c2ccccc21	44*	3	5	-2	-5	/	+
CNc1cccc(-c2cc(OC)c(OC)c(OC)c2)n1	17	1	16	-2	0	/	/
C[C@@H](NC(=O)C[C@H]1CC[C@H](NC(=O)c2cccnc2)[C@H](CO)O1)c1ccccc1	/	1	/	/	/	/	/
COC(=O)c1ccc(C(=O)OC)c(NC(=O)CCC(=O)O)c1	28*	/	18	-2	-7	33*	23*
COc1ccc(-c2c(C)oc3c(CN4CCCC(C)C4)c(O)ccc3c2=O)cc1OC (stereo unspecified)	39*	0	18	-2	7	0	-2
CCOc1ccc2nc(NCCNC(=O)c3cc(OC)c(OC)c(OC)c3)c(C#N)cc2c1	1	2	-8	8	0	/	/
Cc1cc(C)n2nc(C(=O)OCC(=O)N(C)Cc3ccccc3)nc2n1	-1	0	13	-2	2	/	/
O=C(N[C@H]1CC[C@H](CCn2cc(-c3ccccn3)nn2)O[C@@H]1CO)c1ccccc1	/	0	/	/	/	/	/
CCOc1ccc(NC(=O)C(=O)NCCCn2ccnc2)cc1	44*	/	3	2	-7	197*	164*
COc1ccc2cc(C(=O)NCc3ccccc3)c(=Nc3ccc(C(=O)O)cc3)oc2c1	19	1	-7	-14	3	/	/
COc1ccc(CNC(=O)c2cc3c(=O)n4ccccc4nc3n(Cc3cccnc3)c2=N)cc1	8	/	18	-14	-2	/	/
Nc1cccc(-c2cn3cccnc3n2)c1	6	1	7	1	-9	/	/
Cc1noc(C)c1S(=O)(=O)Nc1ccc2c(c1)CC(=O)N([C@H](C)CO)C[C@H](C)[C@H](CN(C)C(=O)Nc1ccc(F)cc1)O2	/	-1	/	/	/	/	/
O=C(CSc1nc2ccccc2c(=O)[nH]1)Nc1ccccc1N1CCOCC1	33*	-4	6	3	9	97*	77*
SMILES	FBA Mtb inh	TcdB inh	GDH-TPI counter-1	PrPC surface inh	Yp Topo-I inh	Mtb FBA inh conf	GDH-TPI counter-2
C[C@H]1CN([C@@H](C)CO)C(=O)c2cccc(NC(=O)C3CCOCC3)c2O[C@@H]1CN(C)Cc1ccc(-c2ccccc2)cc1	/	0	/	/	/	/	/
Nc1ccc(-c2cc(-c3ccc(N)cc3)nc(-c3ccccc3)n2)cc1	39*	1	18	4	-12	54*	28*
Cc1c(NC(=S)N/N=C/c2ccc(O)cc2)c(=O)n(-c2ccccc2)n1C	-4	/	26	-11	2	/	/
C[C@@H]1CN([C@H](C)CO)C(=O)c2cccc(NC(=O)NC3CCCCC3)c2O[C@@H]1CN(C)C(=O)Nc1ccc(F)cc1	/	2	/	/	/	/	/
COCc1cc(C)n(CC(=O)Nc2ccccc2OC)c(=O)c1C#N	4	/	2	11	1	/	/
O=C([C@@H]1[C@@H](CO)[C@@H]2Cn3c(cccc3=O)[C@@H]2N1Cc1ccccc1Cl)N1CCOCC1	/	0	/	/	/	/	/
Nc1c(S(=O)(=O)c2ccccc2)c2nc3ccccc3nc2n1C1CC1	18	1	3	5	17	/	/
NC(=O)C[C@H]1NC(=O)[C@H](CCC(=O)O)NC(=O)c2cc([N+](=O)[O-])cc(I)c2NCCC[C@@H](C(N)=O)NC1=O	-4	/	13	-19	7	/	/
CC(NC(=O)C1CCCN(S(=O)(=O)c2cccc3nonc23)C1)c1ccccc1 (stereo unspecified)	1	/	18	-33	-8	/	/
CCCNC(=O)c1c(N)n(CC2CCCO2)c2nc3ccccc3nc12 (stereo unspecified)	99*	/	15	-4	5	101*	79*
Cc1cc(-c2nc3ncccc3o2)ccc1NC(=S)NC(=O)c1ccco1	33*	0	11	-1	1	39*	32*
CCOC(=O)N1CCC2(CC1)CC(=O)c1c(ccc3oc(C(=O)O)c(C)c13)O2	82*	/	27	-4	3	33*	30*
COC(=O)C1=C(c2ccc(-c3ccccc3)c(F)c2)C[C@@H]2CC[C@H]1N2C(=O)NCCNC(C)=O	43*	3	3	7	36	45*	38*
CC(=O)Nc1ccc(S(=O)(=O)Nc2nc3ccccc3nc2Nc2ccccc2)cc1	82*	0	7	7	-2	+	+
O=C(Nc1ccccc1F)C1CCCN(S(=O)(=O)c2ccc(-n3cnnn3)cc2)C1 (stereo unspecified)	85*	0	-3	-5	-3	119*	87*
CCOC(=O)c1[nH]c2ccc(OC)cc2c1NC(=O)CN1CCC2(CC1)OCCO2	47*	/	10	2	7	134*	104*
C[C@@H]1CCCCO[C@H](CN(C)C(=O)Nc2cccc3ccccc23)[C@H](C)CN([C@@H](C)CO)C(=O)c2cc(NS(C)(=O)=O)ccc2O1	/	0	/	/	/	/	/
CCNC(=O)c1cc2c(c(-c3cccc(-c4ccncc4)c3)n1)[C@H](CCO)N(S(=O)(=O)CC)C2	/	1	/	/	/	/	/
